# Screening results as filed in PubChem.
# Rows were chosen to be rich in hits. Some 3.4% of all compounds tested hit in one or more screens of this group.
# SMARCA2 act – SMARCA2 (BRM) function activators, primary screen, cell-based, luminescence, high throughput | AID 652017, 2013 | activation, % at 9.1 µM | 370,000 compounds, 1% hits | MG213 cells, MMTV-luciferase reporter, dexamethasone, overnight; in the data active means activation above about 7.8%;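 further: 0% = vehicle wells and 100% = reference activator wells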
# H9c2 protect – cardioprotection against H2O2-induced cell death, primary screen, uHTS, H9c2 cells, ATPLite luminescence. H9c2 cardiomyocytes, H2O2 injury protection, 2 h. protection from H2O2 cell death, % at 20 µM. 360,000 compounds, 0.63% hits. AID 588492, 2011;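 active means compounds giving at least 50% protection of heart cells from peroxide-induced death in the single-dose screen, raw or plate-pattern-corrected value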;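 further: 0% = DMSO wells with peroxide and 100% = DMSO wells without peroxide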
# Gli-Sufu block – Gli-Sufu pathway antagonists, primary screen, luciferase luminescence, Sufu-KO-LIGHT cells, uHTS; 340,000 compounds, 0.74% hits; Sufu-KO-LIGHT fibroblasts, Gli luciferase reporter luminescence; AID 588413, 2011; inhibition, % at 5 µM;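 active means inhibition above about 55%, limit read from the data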;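 further: 0% = DMSO-treated cells and 100% = wells with medium but no cells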
# GalR3 antag – GalR3 antagonists in HEK293 cells, primary screen, cell-based, fluorescence readout | Galanin receptor type 3 (Homo sapiens), O60755 | HEK293 GalR3-CNG cAMP membrane potential fluorescence; galR3 body fused to GalR1 C-terminus | inhibition, % at 3 µM | 360,000 compounds, 0.44% hits;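 active means inhibition above the screen-wide average plus 3 SD, cut at about 13% in these data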;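 further: forskolin and galanin both at EC90 stimulate the cells; cAMP rise reported by CNG channel membrane potential dye signal; 0% = forskolin plus galanin with DMSO and 100% = forskolin alone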
# Target sequence (O60755 1-299 limits assumed): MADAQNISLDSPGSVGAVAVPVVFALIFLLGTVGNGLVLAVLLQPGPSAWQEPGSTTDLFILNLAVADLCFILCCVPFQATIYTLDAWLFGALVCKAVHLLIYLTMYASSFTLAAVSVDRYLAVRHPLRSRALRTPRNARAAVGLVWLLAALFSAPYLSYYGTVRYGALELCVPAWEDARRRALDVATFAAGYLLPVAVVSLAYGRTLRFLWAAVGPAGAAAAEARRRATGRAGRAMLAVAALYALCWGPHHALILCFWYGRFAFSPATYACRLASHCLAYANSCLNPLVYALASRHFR
# NR2F2 inh – NR2F2 transcriptional activity inhibitors, primary screen, cell-based, luciferase reporter, HEK293T, luminescence | AID 686940, 2013 | inhibition, % at 8.6 µM | COUP transcription factor 2 (Homo sapiens), P24468 | 370,000 compounds, 0.7% hits | HEK293T NGFI-A luciferase reporter;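 active means inhibition above a per-plate cutoff, mean inhibition of test wells between control levels plus 3 SD, cut at about 38% in these data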;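 further: cells cotransfected with COUP-TFII expression vector driving the NGFI-A reporter; 0% = median of COUP-TF2 test wells and 100% = reporter-only cells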
# FXN GAA850 act – FXN promoter activators, primary screen, cell-based, luciferase luminescence, HEK293 lucGAA850; HEK293 lucGAA850 FXN promoter luciferase reporter, 24 h; percent of 10 µM SAHA response; activation, % at 6 µM; 360,000 compounds, 0.56% hits;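 active means activation above the average of all compounds screened plus 3 SD, cutoff fixed separately per campaign, cut at about 7.5% in these data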;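 further: 0% = DMSO wells and 100% = 10 µM SAHA wells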
# SMARCA2 conf – SMARCA2 (BRM) function activators, confirmation, cell-based, luminescence, triplicate. activation, % at 9.1 µM. shares compounds with SMARCA2 act. MG213 cells, MMTV-luciferase with dexamethasone, overnight; MG213 cells expressing E1A, Rb sequestered; DMSO wells 0%, reference activator 100%. 3,500 compounds, 30% hits;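 active means activation above its plate's cutoff, the mean activation of tested wells plus 3 SD, cut at about 7.9% in these data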
# GAL4-VP16 Luc – GAL4-VP16 luciferase reporter activation, counter-screen for SMARCA2 (BRM) activator project, cell-based, pG5luc, luminescence, high throughput; shares compounds with SMARCA2 act; HEK293 GAL4-VP16 pG5luc reporter; scaled: DMSO wells 0%, SAHA wells 100%; activation, % at 9.1 µM; 3,500 compounds, 41% hits; AID 686939, 2013;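 active means activation above the solvent-only control well mean plus 3 SD, averaged across control plates, cut at about 5.2% in these data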
# Starred values were filed as active, the others as inactive; / = no result shown.
SMILES,SMARCA2 act,H9c2 protect,Gli-Sufu block,GalR3 antag,NR2F2 inh,FXN GAA850 act,SMARCA2 conf,GAL4-VP16 Luc
Cc1ccc(/C=N/NC(=O)c2ccccn2)o1,10.8*,-4.7,-38.5,0.2,-6.7,4.9,4.8,4.0
CC(=O)Nc1ccc(NC(=O)c2ccc(S(=O)(=O)N(C)c3ccccc3)cc2)cc1,-0.5,-7.5,3.1,-8.6,20.9,-0.8,/,/
O=C(CC1CCCC1)NNC(=O)c1ccc(Br)cc1,-0.4,3.2,-7.4,-5.6,-16.0,0.9,/,/
O=C(NCc1ccco1)c1ccc(-c2cccc(Cl)c2)o1,9.6*,0.4,13.5,-1.1,-29.0,1.8,12.6*,5.3*
O=C(CSc1nnc(-c2ccco2)o1)c1ccccc1Cl,9.3*,-2.0,-9.7,-6.0,-32.6,2.5,6.3,0.7
C(=C\c1nc(-c2ccncc2)no1)/c1ccccc1,8.1*,5.4,-79.0,-5.2,-50.1,3.0,8.1*,5.3*
O=C(NCCC1=CCCCC1)C1CCCN(S(=O)(=O)c2cccc3cccnc23)C1 (centres undefined),10.4*,-14.4,1.0,-0.8,21.0,-1.2,-4.6,-0.7
CCN(CC)CCCNC(=O)c1cc2c(Cl)nc3ccccc3c2s1,17.7*,17.9,15.0,-6.0,-23.4,6.1,23.2*,0.9
CSCCNC(=O)c1ccc(OC2CCN(CCc3ccccc3)CC2)cc1,8.0*,0.2,10.6,-4.9,13.3,1.9,-1.2,-0.2
O=C(COC(=O)CSc1ccc(F)cc1)NC1CC1,-0.8,-0.2,/,-8.4,0.6,-0.9,/,/
COc1ccc(CC(=O)Nc2c3c(nn2-c2ccccc2C)CS(=O)C3)cc1 (centres undefined),8.7*,-1.3,-0.6,-7.8,-3.9,-1.5,-1.5,-0.4
CCN(CC)C(=O)C1=C(C)N(Cc2ccc(F)cc2)C(=O)C(CC(=O)NCc2ccco2)C1 (centres undefined),8.4*,-7.6,/,-4.9,-5.6,-1.5,-5.9,0.7
Cc1cc(C)nc(Nc2nc(-c3ccccc3)cs2)n1,4.4,-14.1,-44.3,-4.0,-41.1,2.5,/,/
CC(=O)Nc1cccc(C(=O)N/N=C/c2cccc(C)n2)c1,11.4*,-1.5,2.9,-12.1,-2.5,3.5,-4.9,-1.2
COC(=O)c1cc2ccsc2n1Cc1nc(-c2ccc(Cl)cc2)oc1C,-2.6,-5.3,0.3,2.6,2.1,0.8,/,/
C/C(=N\Nc1ccccn1)c1cccs1,10.0*,-7.0,-4.3,-6.0,-29.4,3.2,11.1*,6.4*
COc1ccccc1-c1nc(-c2ccncc2)no1,10.2*,4.4,-106.9,-2.2,-41.9,3.4,9.8*,10.9*
Cc1ccc(NS(=O)(=O)c2cn(C)c(=O)n(C)c2=O)cc1C,0.0,6.0,-2.8,/,-11.7,-0.1,/,/
CCOC(=O)c1c(NC(=O)C(NCCN(C)C)c2ccccc2)sc2c1CCCC2 (centres undefined),12.8*,-19.9,-10.6,-9.7,-5.2,3.5,-13.5,4.3
COc1cccc(C(=O)/C=C/Nc2ccc(S(=O)(=O)Nc3onc(C)c3C)cc2)c1,12.0*,3.4,-5.4,-5.2,-35.1,1.1,-0.5,-0.5
COc1cc(/C=N/O)ccc1OCc1ccc(Cl)cc1,16.7*,/,/,-7.1,-44.3,/,12.4*,8.7*
O=C(Nc1ccc2c(c1)OCCO2)C(C1CC1)n1c(=O)c(-c2cc3ccccc3[nH]2)nc2ccccc21 (centres undefined),-4.5,/,/,-1.0,12.1,/,/,/
CC1CCC2(CC1)NC(=O)N(CC(=O)Nc1ccc3c(c1)OCCO3)C2=O (centres undefined),12.4*,0.4,-20.0,-3.2,-27.7,3.4,10.4*,3.1
CN(C)CCCN1C(=O)c2cccc3c(Br)ccc(c23)C1=O,9.2*,15.4,-0.3,-3.5,1.7,1.6,34.8*,0.4
COc1ccc(Br)cc1/C=N/n1c(C)nc2ccccc2c1=O,-3.3,-2.4,2.0,-4.2,-13.9,2.0,/,/
CCOC(=O)[C@@]12CN(C(=O)OC(C)(C)C)CC=C1N(Cc1ccc(OC)cc1)C(=O)[C@H]2CC(=O)N1CCCCC1,-2.6,/,/,/,7.2,/,/,/
COc1cc2cnc(-c3ccccc3)c(-c3cc(OC)c(OC)c(OC)c3)c2cc1OC,0.1,12.1,5.4,5.7,-7.2,-1.0,/,/
